Among the test systems are PIKFYVE; PIM1; PIM2; PIM3; PIP5K1A; PIP5K1C; PIP5K2B.
Settings in all cases: concentration: 1 μM, replicates: in singlicate; n = 1
The next test relates to T1, PIK4CB.
T1 construct: gene PI4KB

The test system of another test is T2, PIP5K2C.
T2 construct: gene PIP4K2C

A further test has as its system T3, PKAC-alpha.
T3 construct: gene PRKACA

These results are taken from PMC5540273 (PLoS ONE, 2017).
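Further: KINOMEscan kinase panel screen.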

On to `O=C1NC(=O)C(c2ccc(Cl)cc2)=C1Nc1ccc(O)cc1` [SB-340867], for which the “%Inh” value with PIK4CB worked out at 13%; in the test on PIKFYVE it was 9%; with PIM1, 0%; with PIM2, 3%; in the test on PIM3 it was 0%; with PIP5K1A, 0%. For the same compound, the “%Inh” value in the test with PIP5K1C stood at 40%; with PIP5K2B it was 0%; with PIP5K2C, 0%; in the test with PKAC-alpha, 0%.

On to `Cn1cnc2c(N)ncnc21` [SKF-97623], for which the “%Inh” value with PIK4CB stood at 10%; in the test with PIKFYVE, 44%; with PIM1, 5%; in the test on PIM2 it was 0%; in the test with PIM3, 0%; in the test with PIP5K1A, 30%. Also, the “%Inh” value with PIP5K1C came out at 0%; in the test on PIP5K2B it was 14%; in the test on PIP5K2C, 33%; in the test on PKAC-alpha, 0%.

Turning to `CNC(=O)c1ccc(C)c(-n2c(C)cc(OCc3ccc(F)cc3F)c(Br)c2=O)c1`, the “%Inh” value in the test on PIK4CB is given as 0%; in the test on PIKFYVE it was 40%; in the test on PIM1, 0%; with PIM2 it was 0%; with PIM3, 0%; with PIP5K1A, 0%. Further, the “%Inh” value with PIP5K1C is given as 1%; in the test with PIP5K2B it was 0%; in the test on PIP5K2C, 0%; with PKAC-alpha it was 0%.

For the compound `COC(=O)C(NC(=O)NC1CCN(c2ccnc(Nc3ccc(F)cc3)n2)C1)c1ccccc1` (centres unmarked) [GSK1379712], the “%Inh” value in the test on PIK4CB was determined as 16%; in the test with PIKFYVE, 28%; with PIM1, 0%; with PIM2, 0%; in the test with PIM3, 0%; in the test with PIP5K1A, 9%. Further, the “%Inh” value in the test on PIP5K1C was 41%; in the test with PIP5K2B, 17%; in the test with PIP5K2C, 29%; in the test on PKAC-alpha, 0%.

For the compound `CC(C)c1cc(-c2ccc3c(N)n[nH]c3c2)nc(N)n1` [GSK2250882], the “%Inh” value in the test on PIK4CB was 0%; in the test with PIKFYVE, 0%; in the test with PIM1, 20%; with PIM2 it was 0%; in the test on PIM3, 15%; in the test on PIP5K1A it was 26%. Also, the “%Inh” value in the test with PIP5K1C was determined as 49%; in the test with PIP5K2B, 36%; in the test with PIP5K2C, 2%; in the test on PKAC-alpha, 0%.

On to `COc1ccc(-c2coc3ccc(-c4nnc(C)o4)cc23)cc1`, for which the “%Inh” value with PIK4CB is on record as 0%; in the test with PIKFYVE, 0%; in the test on PIM1 it was 10%; with PIM2 it was 21%; in the test with PIM3, 15%; in the test on PIP5K1A, 13%. Moreover, the “%Inh” value is 14% with PIP5K1C, 9% in the test with PIP5K2B, 10% with PIP5K2C and 3% with PKAC-alpha.

On to `Fc1ccc(-c2nn3cccc(F)c3c2-c2ccncc2)cc1` [GW475620], for which the “%Inh” value turned out to be 0% in the test with PIK4CB; 28% in the test on PIKFYVE; 0% with PIM1; 0% in the test on PIM2; 0% in the test with PIM3; 0% in the test with PIP5K1A. Also, the “%Inh” value in the test on PIP5K1C turned out to be 28%; in the test with PIP5K2B, 19%; in the test on PIP5K2C it was 0%; in the test on PKAC-alpha it was 11%.

For `CCc1ccc(-c2ccc3c(c2)-c2n[nH]cc2S(=O)(=O)N3C)cc1`, the “%Inh” value in the test with PIK4CB is 0%; with PIKFYVE, 100%; with PIM1 it was 0%; in the test on PIM2, 0%; with PIM3, 18%; in the test with PIP5K1A it was 0%. Also, the “%Inh” value in the test on PIP5K1C is reported as 45%; with PIP5K2B, 0%; in the test with PIP5K2C it was 16%; with PKAC-alpha it was 0%.

`CS(=O)(=O)CCNCc1nc(-c2ccc3ncnc(Nc4ccc(OCc5ccccc5)c(Cl)c4)c3c2)cs1.Cl` [GW582764]: the “%Inh” value with PIK4CB was found to be 0%; with PIKFYVE, 25%; in the test on PIM1, 14%; with PIM2, 0%; with PIM3 it was 0%; in the test with PIP5K1A, 47%. The “%Inh” value in the test with PIP5K1C stood at 52%; with PIP5K2B, 10%; in the test with PIP5K2C, 56%; in the test with PKAC-alpha it was 0%.

As for `Fc1ccc(-c2nc3n(c2-c2ccncc2)CCS3)cc1` [GI98581], the “%Inh” value with PIK4CB worked out at 0%; in the test with PIKFYVE, 0%; in the test on PIM1, 0%; in the test on PIM2, 0%; with PIM3, 0%; in the test on PIP5K1A it was 33%. Further, the “%Inh” value with PIP5K1C amounted to 47%; in the test on PIP5K2B, 0%; in the test with PIP5K2C it was 12%; in the test on PKAC-alpha, 33%.

For the compound `Cc1ccccc1Cn1ccn2c(=O)cc(N3CCOCC3)nc12` [GSK2269905], the “%Inh” value in the test with PIK4CB is listed as 9%; in the test on PIKFYVE, 0%; in the test on PIM1, 17%; in the test with PIM2 it was 0%; in the test with PIM3 it was 0%; in the test on PIP5K1A it was 0%. Further, the “%Inh” value is given as 11% in the test on PIP5K1C, 12% in the test with PIP5K2B, 10% in the test on PIP5K2C and 0% in the test on PKAC-alpha.

Turning to `O=C1NC(=O)C(c2ccc(Cl)cc2)=C1Nc1cccc(Cl)c1` [SB-317651], the “%Inh” value in the test on PIK4CB worked out at 8%; in the test on PIKFYVE it was 12%; in the test with PIM1 it was 0%; in the test with PIM2, 0%; in the test on PIM3, 2%; in the test on PIP5K1A it was 0%. Moreover, the “%Inh” value in the test with PIP5K1C is reported as 28%; in the test with PIP5K2B, 0%; in the test on PIP5K2C it was 20%; in the test with PKAC-alpha it was 3%.

As for `CCn1c(-c2ccccc2)nc2cnccc21` [SB-733416], the “%Inh” value in the test with PIK4CB was 0%; with PIKFYVE, 40%; in the test on PIM1, 0%; in the test on PIM2 it was 0%; with PIM3 it was 0%; in the test with PIP5K1A it was 5%. The “%Inh” value was 21% in the test with PIP5K1C, 0% in the test on PIP5K2B, 13% in the test with PIP5K2C and 0% with PKAC-alpha.

With `COc1cccc(C2=C(Nc3cc(Cl)c(O)c(Cl)c3)C(=O)NC2=O)c1` [SB-390767], the “%Inh” value is given as 21% in the test on PIK4CB; 0% in the test on PIKFYVE; 0% in the test with PIM1; 0% in the test on PIM2; 0% in the test on PIM3; 0% in the test with PIP5K1A. The “%Inh” value in the test with PIP5K1C is 66%; in the test with PIP5K2B, 15%; in the test on PIP5K2C it was 15%; in the test on PKAC-alpha, 0%.

For the compound `COc1ccc(CSc2nnc(-c3ccc4ncsc4c3)o2)cc1C(F)(F)F`, the “%Inh” value with PIK4CB worked out at 0%; with PIKFYVE it was 0%; with PIM1, 1%; in the test on PIM2, 0%; in the test on PIM3, 10%; in the test with PIP5K1A it was 0%. Further, the “%Inh” value is 11% in the test with PIP5K1C, 17% with PIP5K2B, 11% in the test with PIP5K2C and 0% in the test on PKAC-alpha.

`COc1cc2ncnc(Nc3cccc(Br)c3)c2cc1OC.Cl` [GI230329]: the “%Inh” value in the test on PIK4CB is listed as 0%; in the test with PIKFYVE, 32%; in the test on PIM1, 21%; in the test with PIM2, 0%; with PIM3 it was 14%; in the test on PIP5K1A it was 0%. The “%Inh” value was determined as 79% with PIP5K1C, 14% with PIP5K2B, 52% with PIP5K2C and 0% with PKAC-alpha.

As for `O=C(Nc1n[nH]c2cc(-c3ccsc3)ccc12)C1CC1` [SB-732932], the “%Inh” value in the test on PIK4CB is reported as 27%; in the test with PIKFYVE, 0%; in the test with PIM1, 18%; with PIM2 it was 0%; in the test with PIM3, 11%; in the test with PIP5K1A, 61%. Further, the “%Inh” value turned out to be 3% in the test on PIP5K1C, 52% in the test on PIP5K2B, 3% in the test on PIP5K2C and 0% with PKAC-alpha.
